From PMC7862700, “An all-to-all approach to the identification of sequence-specific readers for epigenetic DNA modifications on cytosine”

Tests used:
Assay in all cases: DAPPL (digital affinity profiling via proximity ligation, sequencing); 10 mM Tris-HCl pH 7.5, 50 mM NaCl, 1 mM DTT, 4% glycerol, room temperature, 30 min; GST-TFs on glutathione beads, 16-mer random dsDNA library, 0.1% formaldehyde crosslink after washing; high values mean tight binding
[1] = biological target: T1, FEV (Homo sapiens, UniProt Q99581 1-238); conditions: protein: recombinant; tags: N-terminal GST; dsDNA, one strand shown
T1 sequence: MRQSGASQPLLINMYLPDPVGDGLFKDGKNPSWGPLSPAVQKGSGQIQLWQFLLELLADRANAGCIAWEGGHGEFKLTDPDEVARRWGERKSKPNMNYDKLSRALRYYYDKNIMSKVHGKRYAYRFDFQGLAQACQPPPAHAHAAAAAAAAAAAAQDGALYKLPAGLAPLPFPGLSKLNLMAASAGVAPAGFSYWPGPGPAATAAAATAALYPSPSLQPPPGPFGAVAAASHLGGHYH
In short: (§1)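 Beads coated with glutathione captured GST-fused human transcription factors that had been expressed in yeast, and the factors were then given DNA barcodes and pooled with a tag-only sample. The pools were incubated with 200 nmole of a random double-stranded 16-mer DNA library in Tris/NaCl/DTT/glycerol buffer for 30 min at room temperature, washed, crosslinked with 0.1% formaldehyde and proximity-ligated with BsaI/T4 ligase at 37 °C for 1 h. PCR amplification and Illumina NextSeq500 sequencing came last. Binding signal is each hexamer's read frequency for a factor divided by its frequency for the tag-only sample.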

[2] = biological target: ETV5 (Homo sapiens, UniProt P41161 1-510); conditions: protein: recombinant; tags: N-terminal GST; dsDNA, one strand shown
Sequence of ETV5 (P41161 whole entry): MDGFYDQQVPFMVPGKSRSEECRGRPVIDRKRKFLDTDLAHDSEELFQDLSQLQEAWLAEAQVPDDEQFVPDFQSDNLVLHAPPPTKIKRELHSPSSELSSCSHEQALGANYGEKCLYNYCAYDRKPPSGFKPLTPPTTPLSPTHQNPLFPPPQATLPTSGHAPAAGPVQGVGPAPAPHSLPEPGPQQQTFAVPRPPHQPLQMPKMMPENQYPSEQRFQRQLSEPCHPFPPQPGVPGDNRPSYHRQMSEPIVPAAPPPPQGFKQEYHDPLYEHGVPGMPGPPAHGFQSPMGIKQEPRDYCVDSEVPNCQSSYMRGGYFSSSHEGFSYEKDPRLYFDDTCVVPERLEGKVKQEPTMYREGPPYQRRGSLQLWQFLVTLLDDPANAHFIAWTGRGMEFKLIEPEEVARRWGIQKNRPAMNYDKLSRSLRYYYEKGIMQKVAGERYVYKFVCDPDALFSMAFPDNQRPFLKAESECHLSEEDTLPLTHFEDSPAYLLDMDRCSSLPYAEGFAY
In short: as §1

[3] = biological target: HSF1 (Homo sapiens, UniProt Q00613 1-529); conditions: protein: recombinant; tags: N-terminal GST; chain copies: 3; dsDNA, one strand shown
Sequence of HSF1 (Q00613 whole entry): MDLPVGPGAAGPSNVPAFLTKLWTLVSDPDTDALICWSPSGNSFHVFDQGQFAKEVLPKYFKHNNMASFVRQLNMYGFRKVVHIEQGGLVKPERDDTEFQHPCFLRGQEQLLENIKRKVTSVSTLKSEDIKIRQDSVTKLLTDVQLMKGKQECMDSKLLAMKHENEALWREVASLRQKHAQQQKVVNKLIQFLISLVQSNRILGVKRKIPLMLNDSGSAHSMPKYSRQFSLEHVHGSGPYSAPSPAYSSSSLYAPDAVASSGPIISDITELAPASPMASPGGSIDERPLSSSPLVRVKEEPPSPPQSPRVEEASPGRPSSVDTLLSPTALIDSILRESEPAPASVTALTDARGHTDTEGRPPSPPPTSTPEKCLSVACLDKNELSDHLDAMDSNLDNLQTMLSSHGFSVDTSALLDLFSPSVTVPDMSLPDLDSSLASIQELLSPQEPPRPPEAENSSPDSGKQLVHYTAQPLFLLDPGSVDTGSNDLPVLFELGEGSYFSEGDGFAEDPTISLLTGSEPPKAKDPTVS
In short: as §1

[4] = biological target: T2, SPIC (Homo sapiens, UniProt Q8N5J4 1-248); conditions: protein: recombinant; tags: N-terminal GST; dsDNA, one strand shown
T2 sequence: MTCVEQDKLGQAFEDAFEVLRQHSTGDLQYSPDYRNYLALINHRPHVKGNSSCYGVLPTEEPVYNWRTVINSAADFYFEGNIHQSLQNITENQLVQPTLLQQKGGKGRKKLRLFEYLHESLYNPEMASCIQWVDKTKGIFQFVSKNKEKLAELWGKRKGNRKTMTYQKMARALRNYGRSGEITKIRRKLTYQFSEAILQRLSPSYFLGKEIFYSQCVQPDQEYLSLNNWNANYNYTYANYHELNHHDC
In short: as §1

[5] = biological target: ELF4 (Homo sapiens, UniProt Q99607 1-663); conditions: protein: recombinant; tags: N-terminal GST; dsDNA, one strand shown
Sequence of ELF4 (Q99607 whole entry): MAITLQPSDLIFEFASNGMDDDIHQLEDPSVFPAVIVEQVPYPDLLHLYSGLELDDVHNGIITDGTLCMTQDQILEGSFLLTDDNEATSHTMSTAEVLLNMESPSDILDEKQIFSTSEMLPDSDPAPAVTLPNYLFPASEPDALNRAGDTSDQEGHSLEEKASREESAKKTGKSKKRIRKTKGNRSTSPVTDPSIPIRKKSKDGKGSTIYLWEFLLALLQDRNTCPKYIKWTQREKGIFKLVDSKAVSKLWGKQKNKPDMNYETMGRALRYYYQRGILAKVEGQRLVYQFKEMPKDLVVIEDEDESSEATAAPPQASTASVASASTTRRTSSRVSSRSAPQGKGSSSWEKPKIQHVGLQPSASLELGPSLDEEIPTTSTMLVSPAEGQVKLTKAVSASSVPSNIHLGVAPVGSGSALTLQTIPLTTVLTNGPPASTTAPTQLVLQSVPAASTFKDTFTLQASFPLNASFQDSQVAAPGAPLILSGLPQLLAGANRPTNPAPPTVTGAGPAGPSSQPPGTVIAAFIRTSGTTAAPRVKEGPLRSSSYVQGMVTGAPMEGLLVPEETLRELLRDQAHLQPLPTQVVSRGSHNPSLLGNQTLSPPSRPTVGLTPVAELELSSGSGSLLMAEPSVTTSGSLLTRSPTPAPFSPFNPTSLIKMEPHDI
In short: as §1

[6] = biological target: T3, ELK4 (Homo sapiens, UniProt P28324-2 1-405); conditions: protein: recombinant; tags: N-terminal GST; dsDNA, one strand shown
T3 sequence: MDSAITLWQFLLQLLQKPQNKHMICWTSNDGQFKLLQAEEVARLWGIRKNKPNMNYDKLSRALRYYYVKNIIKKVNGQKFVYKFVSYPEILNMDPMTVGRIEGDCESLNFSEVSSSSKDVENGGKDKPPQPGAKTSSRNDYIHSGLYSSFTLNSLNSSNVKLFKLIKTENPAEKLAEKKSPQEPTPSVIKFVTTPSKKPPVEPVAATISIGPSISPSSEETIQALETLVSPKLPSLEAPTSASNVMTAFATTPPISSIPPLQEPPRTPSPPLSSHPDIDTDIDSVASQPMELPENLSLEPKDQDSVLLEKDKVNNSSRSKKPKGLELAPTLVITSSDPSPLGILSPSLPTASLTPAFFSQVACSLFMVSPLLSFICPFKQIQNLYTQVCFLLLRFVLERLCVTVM
In short: as §1

[7] = biological target: T4, ETV2 (Homo sapiens, UniProt O00321 1-342); conditions: protein: recombinant; tags: N-terminal GST; dsDNA, one strand shown
T4 sequence: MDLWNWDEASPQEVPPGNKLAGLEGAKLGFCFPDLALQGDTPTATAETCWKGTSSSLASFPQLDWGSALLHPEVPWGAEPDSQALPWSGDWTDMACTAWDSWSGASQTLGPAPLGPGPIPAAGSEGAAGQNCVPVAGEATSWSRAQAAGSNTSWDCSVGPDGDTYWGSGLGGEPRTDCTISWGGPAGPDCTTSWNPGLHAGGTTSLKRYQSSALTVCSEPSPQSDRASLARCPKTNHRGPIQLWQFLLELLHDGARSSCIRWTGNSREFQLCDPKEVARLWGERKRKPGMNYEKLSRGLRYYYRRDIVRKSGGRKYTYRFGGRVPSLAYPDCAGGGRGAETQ
In short: as §1

[8] = biological target: T5, ELF3 (Homo sapiens, UniProt P78545 1-371); conditions: protein: recombinant; tags: N-terminal GST; dsDNA, one strand shown
T5 sequence: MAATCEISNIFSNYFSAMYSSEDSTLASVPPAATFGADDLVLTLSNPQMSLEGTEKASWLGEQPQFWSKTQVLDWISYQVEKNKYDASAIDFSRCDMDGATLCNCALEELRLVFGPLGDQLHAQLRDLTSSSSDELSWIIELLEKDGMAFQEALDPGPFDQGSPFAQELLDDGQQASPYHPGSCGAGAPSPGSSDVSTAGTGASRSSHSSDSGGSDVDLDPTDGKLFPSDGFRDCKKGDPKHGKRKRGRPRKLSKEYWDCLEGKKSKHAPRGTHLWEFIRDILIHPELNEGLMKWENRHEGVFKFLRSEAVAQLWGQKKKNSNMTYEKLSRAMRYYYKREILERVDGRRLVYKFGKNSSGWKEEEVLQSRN
In short: as §1

[9] = biological target: CRX (Homo sapiens, UniProt O43186 1-299); conditions: protein: recombinant; tags: N-terminal GST; dsDNA, one strand shown
Sequence of CRX (O43186 whole entry): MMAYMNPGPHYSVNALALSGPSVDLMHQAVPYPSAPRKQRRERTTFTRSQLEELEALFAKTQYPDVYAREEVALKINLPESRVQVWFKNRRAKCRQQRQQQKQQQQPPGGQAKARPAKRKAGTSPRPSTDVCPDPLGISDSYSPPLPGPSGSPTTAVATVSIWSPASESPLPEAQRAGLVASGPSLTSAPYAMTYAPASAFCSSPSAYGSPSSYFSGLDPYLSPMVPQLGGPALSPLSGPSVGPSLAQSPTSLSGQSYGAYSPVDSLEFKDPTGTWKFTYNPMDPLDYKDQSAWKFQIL
In short: as §1

[10] = biological target: ETV1 (Homo sapiens, UniProt P50549 1-477); conditions: protein: recombinant; tags: N-terminal GST; dsDNA, one strand shown
Sequence of ETV1 (P50549 whole entry): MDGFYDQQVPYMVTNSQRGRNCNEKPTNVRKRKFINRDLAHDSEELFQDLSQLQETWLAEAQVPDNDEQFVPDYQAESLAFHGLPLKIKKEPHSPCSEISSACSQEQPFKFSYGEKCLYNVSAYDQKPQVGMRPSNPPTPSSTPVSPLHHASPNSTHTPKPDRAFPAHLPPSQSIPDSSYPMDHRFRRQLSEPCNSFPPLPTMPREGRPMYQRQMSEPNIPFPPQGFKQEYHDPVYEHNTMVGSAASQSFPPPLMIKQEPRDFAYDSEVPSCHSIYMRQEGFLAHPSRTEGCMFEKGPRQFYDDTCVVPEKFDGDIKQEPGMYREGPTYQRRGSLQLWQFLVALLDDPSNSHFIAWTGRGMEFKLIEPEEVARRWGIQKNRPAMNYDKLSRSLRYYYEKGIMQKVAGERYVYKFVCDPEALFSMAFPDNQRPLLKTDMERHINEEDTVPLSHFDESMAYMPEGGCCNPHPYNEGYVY
In short: as §1

[11] = biological target: T6, ERF (Homo sapiens, UniProt P50548 1-548); conditions: protein: recombinant; tags: N-terminal GST; dsDNA, one strand shown
T6 sequence: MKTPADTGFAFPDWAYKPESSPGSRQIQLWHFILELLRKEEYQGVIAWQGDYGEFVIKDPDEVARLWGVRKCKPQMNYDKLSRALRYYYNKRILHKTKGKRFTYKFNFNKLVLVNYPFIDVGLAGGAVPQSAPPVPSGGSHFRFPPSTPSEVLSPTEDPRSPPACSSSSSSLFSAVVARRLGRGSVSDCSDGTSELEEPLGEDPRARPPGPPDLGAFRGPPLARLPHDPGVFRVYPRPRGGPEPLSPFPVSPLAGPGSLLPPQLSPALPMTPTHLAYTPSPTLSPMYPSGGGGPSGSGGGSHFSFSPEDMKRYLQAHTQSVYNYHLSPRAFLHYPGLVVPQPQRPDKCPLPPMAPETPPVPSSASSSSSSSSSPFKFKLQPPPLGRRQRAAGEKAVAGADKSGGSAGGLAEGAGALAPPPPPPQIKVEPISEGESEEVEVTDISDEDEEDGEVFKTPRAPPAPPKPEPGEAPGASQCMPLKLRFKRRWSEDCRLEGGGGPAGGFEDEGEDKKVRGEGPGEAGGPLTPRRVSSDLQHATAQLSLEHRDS
In short: as §1

[12] = biological target: T7, ETV3L (Homo sapiens, UniProt Q6ZN32 1-361); conditions: protein: recombinant; tags: N-terminal GST; dsDNA, one strand shown
T7 sequence: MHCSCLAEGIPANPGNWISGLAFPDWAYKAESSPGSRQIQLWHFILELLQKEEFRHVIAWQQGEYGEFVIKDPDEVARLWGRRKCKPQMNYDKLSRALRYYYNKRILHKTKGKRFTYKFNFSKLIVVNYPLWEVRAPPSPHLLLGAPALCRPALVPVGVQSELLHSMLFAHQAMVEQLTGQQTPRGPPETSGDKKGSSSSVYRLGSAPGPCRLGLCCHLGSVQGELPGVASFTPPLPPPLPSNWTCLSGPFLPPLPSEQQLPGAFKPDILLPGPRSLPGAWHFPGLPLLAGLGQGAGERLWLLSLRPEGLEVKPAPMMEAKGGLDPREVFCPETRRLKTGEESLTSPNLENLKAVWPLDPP
In short: as §1

[13] = biological target: T8, ETS2 (Homo sapiens, UniProt P15036 1-469); conditions: protein: recombinant; tags: N-terminal GST; dsDNA, one strand shown
T8 sequence: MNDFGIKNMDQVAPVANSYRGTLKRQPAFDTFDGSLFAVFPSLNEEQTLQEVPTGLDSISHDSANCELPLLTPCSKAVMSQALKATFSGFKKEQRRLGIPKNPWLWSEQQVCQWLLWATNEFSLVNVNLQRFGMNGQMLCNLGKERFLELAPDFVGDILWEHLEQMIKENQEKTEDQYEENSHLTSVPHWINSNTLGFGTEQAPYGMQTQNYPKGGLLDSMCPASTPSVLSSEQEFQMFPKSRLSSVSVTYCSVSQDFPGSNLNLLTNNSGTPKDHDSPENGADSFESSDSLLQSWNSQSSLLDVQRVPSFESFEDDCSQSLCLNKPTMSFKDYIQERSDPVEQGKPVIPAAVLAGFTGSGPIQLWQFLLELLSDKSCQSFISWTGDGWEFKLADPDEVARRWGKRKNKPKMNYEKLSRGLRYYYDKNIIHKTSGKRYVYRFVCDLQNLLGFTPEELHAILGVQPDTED
In short: as §1

[14] = biological target: T9, SPDEF (Homo sapiens, UniProt O95238 1-335); conditions: protein: recombinant; tags: N-terminal GST; dsDNA, one strand shown
T9 sequence: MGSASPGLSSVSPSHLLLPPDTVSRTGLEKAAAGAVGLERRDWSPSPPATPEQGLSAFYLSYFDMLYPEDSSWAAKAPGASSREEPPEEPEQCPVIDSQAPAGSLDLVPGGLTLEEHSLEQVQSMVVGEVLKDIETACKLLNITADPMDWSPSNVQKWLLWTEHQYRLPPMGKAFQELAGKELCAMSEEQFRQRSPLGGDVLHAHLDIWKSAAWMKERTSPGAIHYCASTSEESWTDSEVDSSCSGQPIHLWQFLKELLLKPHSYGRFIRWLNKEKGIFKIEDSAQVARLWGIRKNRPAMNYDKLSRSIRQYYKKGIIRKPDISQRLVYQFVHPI
In short: as §1

[15] = biological target: T10, ETV7 (Homo sapiens, UniProt Q9Y603 1-341); conditions: protein: recombinant; tags: N-terminal GST; dsDNA, one strand shown
T10 sequence: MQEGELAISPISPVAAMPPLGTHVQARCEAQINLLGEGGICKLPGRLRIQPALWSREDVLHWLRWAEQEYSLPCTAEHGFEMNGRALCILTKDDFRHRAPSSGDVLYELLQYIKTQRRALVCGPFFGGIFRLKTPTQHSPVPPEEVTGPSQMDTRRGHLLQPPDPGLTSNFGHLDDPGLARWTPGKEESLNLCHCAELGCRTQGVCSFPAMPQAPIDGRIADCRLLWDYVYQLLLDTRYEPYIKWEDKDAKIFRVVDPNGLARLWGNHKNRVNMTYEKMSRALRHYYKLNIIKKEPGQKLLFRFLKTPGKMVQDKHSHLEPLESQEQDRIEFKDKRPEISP
In short: as §1

[16] = biological target: T11, ELF5 (Homo sapiens, UniProt Q9UKW6-2 1-255); conditions: protein: recombinant; tags: N-terminal GST; dsDNA, one strand shown
T11 sequence: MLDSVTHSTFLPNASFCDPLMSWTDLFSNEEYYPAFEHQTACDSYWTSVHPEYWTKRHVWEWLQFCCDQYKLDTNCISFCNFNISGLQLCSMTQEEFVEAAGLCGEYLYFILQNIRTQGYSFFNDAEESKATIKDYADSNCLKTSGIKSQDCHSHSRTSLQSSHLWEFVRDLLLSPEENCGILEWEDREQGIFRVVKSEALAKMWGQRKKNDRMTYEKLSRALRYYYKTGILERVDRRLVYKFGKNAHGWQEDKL
In short: as §1

[17] = biological target: T12, ETV3 (Homo sapiens, UniProt P41162-2 1-143); conditions: protein: recombinant; tags: N-terminal GST; dsDNA, one strand shown
T12 sequence: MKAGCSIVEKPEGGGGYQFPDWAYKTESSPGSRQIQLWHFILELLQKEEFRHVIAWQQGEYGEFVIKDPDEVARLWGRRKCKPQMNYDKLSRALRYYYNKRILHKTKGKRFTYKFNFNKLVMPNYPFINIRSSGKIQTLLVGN
In short: as §1

[18] = biological target: ETV6 (Homo sapiens, UniProt P41212 1-452); conditions: protein: recombinant; tags: N-terminal GST; dsDNA, one strand shown
Sequence of ETV6 (P41212 whole entry): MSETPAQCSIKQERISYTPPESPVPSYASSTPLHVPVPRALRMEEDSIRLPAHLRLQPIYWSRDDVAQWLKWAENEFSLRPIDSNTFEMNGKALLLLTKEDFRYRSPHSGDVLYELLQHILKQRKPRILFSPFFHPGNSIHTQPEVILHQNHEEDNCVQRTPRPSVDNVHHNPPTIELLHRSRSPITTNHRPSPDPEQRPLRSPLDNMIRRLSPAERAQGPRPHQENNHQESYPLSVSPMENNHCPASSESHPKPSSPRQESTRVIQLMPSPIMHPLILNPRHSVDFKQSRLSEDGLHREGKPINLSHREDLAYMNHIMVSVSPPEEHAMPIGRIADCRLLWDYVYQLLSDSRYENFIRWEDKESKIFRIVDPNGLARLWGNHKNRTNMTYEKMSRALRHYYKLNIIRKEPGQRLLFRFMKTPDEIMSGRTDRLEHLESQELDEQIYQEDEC
In short: as §1

For CCTCCA, the binding signal [1] was 1.31 fold enrichment (6-mer frequency, TF over GST control), the binding signal [2] was 1.34 fold enrichment (6-mer frequency, TF over GST control) and the binding signal [3] was 1.29 fold enrichment (6-mer frequency, TF over GST control). For the same sequence, the binding signal [4] was 1.34 fold enrichment (6-mer frequency, TF over GST control), the binding signal [5] was 1.38 fold enrichment (6-mer frequency, TF over GST control) and the binding signal [6] was 1.47 fold enrichment (6-mer frequency, TF over GST control). For the same sequence, the binding signal [7] was 1.43 fold enrichment (6-mer frequency, TF over GST control), the binding signal [8] was 1.02 fold enrichment (6-mer frequency, TF over GST control) and the binding signal [9] was 1.12 fold enrichment (6-mer frequency, TF over GST control). For the same sequence, the binding signal [10] was 1.36 fold enrichment (6-mer frequency, TF over GST control), the binding signal [11] was 1.34 fold enrichment (6-mer frequency, TF over GST control) and the binding signal [12] was 1.24 fold enrichment (6-mer frequency, TF over GST control). The binding signal [13] was 1.31 fold enrichment (6-mer frequency, TF over GST control), the binding signal [14] was 1.34 fold enrichment (6-mer frequency, TF over GST control) and the binding signal [15] was 1.36 fold enrichment (6-mer frequency, TF over GST control). For the same sequence, the binding signal [16] was 1.42 fold enrichment (6-mer frequency, TF over GST control), the binding signal [17] was 1.24 fold enrichment (6-mer frequency, TF over GST control) and the binding signal [18] was 1.29 fold enrichment (6-mer frequency, TF over GST control).
